This is part of a sample that, as a whole, favours compounds with a hit. Of some 79,000 tested, about 15% had one in any assay. Calls of active or inactive are those of the source. No stated cut-off is given here; in the data, active means growth inhibition above about 70%; inactive means the rest.
Key:
[1] = NCI Yeast Anticancer Drug Screen. Data for the rad52 strain (AID 147);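 further: 0% = growth of vehicle-treated control cultures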; conditions: S. cerevisiae rad52 mutant growth inhibition, hits give high values
Outline: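 Read-out: growth inhibition versus vehicle-treated controls. Cells were a DNA repair-deficient yeast strain treated with compounds.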

[2] = NCI Yeast Anticancer Drug Screen. Data for the wt1 strain (AID 149);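 further: 0% = growth of vehicle-treated wt1 cultures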; conditions: S. cerevisiae wt1 strain (SPY 50644) growth inhibition, hits give high values
Outline: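 Measured: growth of wt1 yeast under compound versus vehicle treatment, reported as inhibition.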

[3] = NCI Yeast Anticancer Drug Screen. Data for the rad50EPP+ strain (AID 151);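 further: 0% = growth of vehicle-treated control cultures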; conditions: S. cerevisiae rad50 mutant strain, hits give high values
Outline: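 Growth inhibition read against vehicle controls in rad50EPP+ yeast, a strain altered in DNA damage repair, after compound exposure.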

[4] = NCI Yeast Anticancer Drug Screen. Data for the rad50 strain (AID 155);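 further: 0% = growth of vehicle-only cultures of the same strain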; conditions: S. cerevisiae rad50 strain growth inhibition, hits give high values
Outline: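 Growth of the mutant yeast was measured after compound exposure and referenced to vehicle-treated cultures.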

[5] = NCI Yeast Anticancer Drug Screen. Data for the mec2-1 strain (AID 157); conditions: S. cerevisiae mec2-1 strain, hits give high values
Outline: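 Yeast mec2-1 mutant treated with compound. Readout: growth inhibition vs vehicle controls.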

[6] = NCI Yeast Anticancer Drug Screen. Data for the rad14 strain (AID 159);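 further: 0% = growth of vehicle-treated control cultures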; conditions: S. cerevisiae rad14 strain growth inhibition, hits give high values
Outline: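 Here, inhibition of yeast growth was measured after compound exposure, using a strain with a genetic defect in DNA damage repair and vehicle-treated cultures as the reference.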

[7] = NCI Yeast Anticancer Drug Screen. Data for the sgs1 mgt1 strain (AID 161);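 further: 0% = growth of cultures given vehicle only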; conditions: S. cerevisiae sgs1 mgt1 strain, hits give high values
Outline: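 Mutant yeast exposed to compound; growth scored against vehicle-only wells.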

[8] = NCI Yeast Anticancer Drug Screen. Data for the CLN2oe strain (AID 163);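 further: 0% = growth of vehicle-only control cultures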; conditions: S. cerevisiae CLN2oe strain, hits give high values
Outline: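 Read-out: yeast growth inhibition, expressed relative to vehicle-only controls. The strain bears an engineered cell-cycle alteration.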

[9] = NCI Yeast Anticancer Drug Screen. Data for the cln2 rad14 strain (AID 165);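 further: 0% = growth equal to vehicle treated cultures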; conditions: S. cerevisiae cln2 rad14 strain, hits give high values
Outline: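 cln2 rad14 yeast strain; compound exposure; growth inhibition read vs vehicle controls.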

[10] = NCI Yeast Anticancer Drug Screen. Data for the bub3 strain (AID 167); conditions: S. cerevisiae bub3 mutant strain, hits give high values
Outline: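 Whole-cell yeast assay. The mutant strain was incubated with compounds, and growth inhibition was determined by comparison with vehicle-treated cells.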

[11] = NCI Yeast Anticancer Drug Screen. Data for the wt2 strain (AID 169);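 further: 0% = growth of vehicle-treated yeast cultures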; conditions: S. cerevisiae wt2 strain growth inhibition, hits give high values
Outline: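 Read-out: growth inhibition versus vehicle-treated control cultures after compound exposure of the yeast strain.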

[12] = NCI Yeast Anticancer Drug Screen. Data for the mlh1 strain (AID 171);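 further: 0% = growth of vehicle-treated control cultures of the same strain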; conditions: S. cerevisiae mlh1 strain growth inhibition, hits give high values
Outline: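 Read-out: growth inhibition versus vehicle controls. Strain: engineered yeast with a defined DNA repair or cell cycle defect, compound-treated.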

[13] = NCI Yeast Anticancer Drug Screen. Data for the sgs1 strain (AID 173);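 further: 0% = growth of vehicle-only control cultures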; conditions: S. cerevisiae sgs1 mutant, hits give high values
Outline: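 Read-out: yeast growth inhibition relative to vehicle controls, following compound exposure of a strain with a defined DNA repair/cell cycle alteration.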

[14] = NCI Yeast Anticancer Drug Screen. Data for the mlh1 rad18 strain (AID 175); conditions: S. cerevisiae mlh1 rad18 strain growth inhibition, hits give high values
Outline: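 Yeast w/ defined DNA-repair lesions; compound exposure; growth vs vehicle controls → % inhibition.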

[15] = NCI Yeast Anticancer Drug Screen. Data for the mgt1 strain (AID 153); conditions: S. cerevisiae mgt1 mutant growth inhibition, hits give high values
Outline: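 mgt1 yeast grown with test compound; read-out is growth inhibition versus vehicle-treated cultures.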

[16] = NCI Yeast Anticancer Drug Screen. Data for the rad18 strain (AID 177); conditions: S. cerevisiae rad18 mutant growth inhibition, hits give high values
Outline: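 Readout: growth inhibition vs vehicle controls. Cells: genetically altered yeast strain, DNA repair defect.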

[17] = at 5.0 µM (retest, dose inferred, filed as 0.5)
[18] = at 50.0 µM (retest, dose inferred, filed as 5.0)

Measured: growth inhibition

O=C(N/N=C/c1ccc2c(c1)CCC2)c1ccccc1[N+](=O)[O-]
inactive: [1]; at 1.2 µM -18% | [1]; at 3.7 µM -15% | [1]; at 11.0 µM -3% | [1]; at 33.0 µM -1% | [2]; at 1.2 µM -17% | [2]; at 3.7 µM -7% | [2]; at 11.0 µM -21% | [2]; at 33.0 µM -16% | [3]; at 1.2 µM 8% | [3]; at 3.7 µM 15% | [3]; at 11.0 µM 21% | [3]; at 33.0 µM 0% | [3]; at 100.0 µM 23% | [4]; at 1.2 µM 5% | [4]; at 3.7 µM 26% | [4]; [17] 62% | [4]; at 11.0 µM 35% | [4]; at 33.0 µM 18% | [5]; at 1.2 µM 0% | [5]; at 3.7 µM -10% | [5]; at 11.0 µM -9% | [5]; at 33.0 µM 7% | [6]; at 1.2 µM -10% | [6]; at 3.7 µM -8% | [6]; at 11.0 µM 2% | [6]; at 33.0 µM 6% | [7]; [17] -13% | [7]; [18] 53% | [8]; at 1.2 µM -3% | [8]; at 3.7 µM -5% | [8]; at 11.0 µM 21% | [8]; at 33.0 µM 18% | [10]; at 1.2 µM 5% | [10]; at 3.7 µM 19% | [10]; [17] 34% | [10]; at 11.0 µM 23% | [10]; at 33.0 µM 33% | [10]; [18] 49% | [11]; at 1.2 µM 16% | [11]; at 3.7 µM 12% | [11]; at 11.0 µM 12% | [11]; at 33.0 µM 37% | [12]; at 1.2 µM -19% | [12]; at 3.7 µM -20% | [12]; at 11.0 µM -43% | [12]; at 33.0 µM 18% | [13]; at 1.2 µM 15% | [13]; at 3.7 µM 23% | [13]; at 11.0 µM 30% | [13]; at 33.0 µM 42% | [14]; [17] 36%
active: [1]; at 100.0 µM 95% | [2]; at 100.0 µM 96% | [4]; [18] 98% | [4]; at 50.0 µM 88.4% | [4]; at 100.0 µM 94% | [5]; [17] 70% | [5]; [18] 99% | [5]; at 50.0 µM 71.2% | [5]; at 100.0 µM 94% | [6]; at 100.0 µM 95% | [8]; at 100.0 µM 94% | [9]; [17] 71% | [9]; [18] 70% | [10]; at 100.0 µM 96% | [11]; at 100.0 µM 97% | [12]; at 100.0 µM 95% | [13]; at 100.0 µM 96% | [14]; [18] 99% | [14]; at 50.0 µM 81.7%

NNc1nnc(-c2ccccc2)nc1Cc1ccccc1
active: [2]; at 33.0 µM 96% | [2]; at 100.0 µM 88% | [3]; at 100.0 µM 90% | [15]; at 33.0 µM 97% | [15]; at 100.0 µM 88% | [4]; at 33.0 µM 96% | [4]; at 100.0 µM 93% | [5]; at 33.0 µM 95% | [5]; [18] 90% | [5]; at 50.0 µM 91.3% | [5]; at 100.0 µM 87% | [6]; at 33.0 µM 96% | [6]; at 100.0 µM 91% | [7]; [18] 95% | [7]; at 50.0 µM 82.9% | [8]; at 33.0 µM 97% | [8]; at 100.0 µM 93% | [9]; [18] 80% | [9]; at 50.0 µM 86% | [10]; at 33.0 µM 97% | [10]; [18] 96% | [10]; at 50.0 µM 89% | [10]; at 100.0 µM 90% | [11]; at 33.0 µM 95% | [11]; at 100.0 µM 91% | [12]; at 33.0 µM 97% | [12]; at 100.0 µM 83% | [13]; at 33.0 µM 91% | [13]; at 100.0 µM 94% | [14]; [18] 97% | [14]; at 50.0 µM 83.6%
inactive: [2]; at 1.2 µM -25% | [2]; at 3.7 µM -15% | [2]; at 11.0 µM -7% | [3]; at 1.2 µM -12% | [3]; at 3.7 µM -3% | [3]; at 11.0 µM 12% | [3]; at 33.0 µM 48% | [15]; at 1.2 µM 16% | [15]; at 3.7 µM 21% | [15]; at 11.0 µM 21% | [4]; at 1.2 µM 4% | [4]; at 3.7 µM -1% | [4]; [17] -35% | [4]; at 11.0 µM 10% | [4]; [18] -4% | [4]; at 50.0 µM 67.1% | [5]; at 1.2 µM -11% | [5]; at 3.7 µM -9% | [5]; [17] 2% | [5]; at 11.0 µM -8% | [6]; at 1.2 µM -8% | [6]; at 3.7 µM -16% | [6]; at 11.0 µM -12% | [7]; [17] -7% | [8]; at 1.2 µM 25% | [8]; at 3.7 µM 18% | [8]; at 11.0 µM 11% | [9]; [17] 12% | [10]; at 1.2 µM 16% | [10]; at 3.7 µM 5% | [10]; [17] -9% | [10]; at 11.0 µM -17% | [11]; at 1.2 µM -34% | [11]; at 3.7 µM -30% | [11]; at 11.0 µM -11% | [12]; at 1.2 µM 6% | [12]; at 3.7 µM 4% | [12]; at 11.0 µM 27% | [13]; at 1.2 µM -15% | [13]; at 3.7 µM -15% | [13]; at 11.0 µM -6% | [14]; [17] -30%

Cc1ccc(P(c2ccc(C)cc2)c2ccc(C)cc2)cc1
inactive: [1]; at 1.2 µM -11% | [1]; at 3.7 µM -12% | [1]; at 11.0 µM 1% | [1]; at 33.0 µM 11% | [1]; at 100.0 µM 23% | [3]; at 1.2 µM -7% | [3]; at 3.7 µM -10% | [3]; at 11.0 µM -12% | [3]; at 33.0 µM -23% | [3]; at 100.0 µM -34% | [6]; at 1.2 µM -34% | [6]; at 3.7 µM -41% | [6]; at 11.0 µM -40% | [6]; at 33.0 µM -31% | [6]; at 100.0 µM -31% | [8]; at 1.2 µM 8% | [8]; at 3.7 µM 4% | [8]; at 11.0 µM 4% | [8]; at 33.0 µM 10% | [8]; at 100.0 µM 18% | [11]; at 1.2 µM -17% | [11]; at 3.7 µM -15% | [11]; at 11.0 µM -15% | [11]; at 33.0 µM 5% | [11]; at 100.0 µM 13% | [12]; at 1.2 µM -30% | [12]; at 3.7 µM -36% | [12]; at 11.0 µM -16% | [12]; at 33.0 µM -6% | [12]; at 100.0 µM 13% | [13]; at 1.2 µM -27% | [13]; at 3.7 µM -27% | [13]; at 11.0 µM 4% | [13]; at 33.0 µM 18% | [13]; at 100.0 µM 39% | [16]; at 1.2 µM -1% | [16]; at 3.7 µM -4% | [16]; at 11.0 µM 9% | [16]; at 33.0 µM 28% | [16]; at 100.0 µM 34%

Source: PubChem BioAssay (NCI)
